Data reported in PubChem BioAssay AID686978 (National Center for Advancing Translational Sciences (NCATS), 2013).
Among all 420,000 compounds or so, about 64,000 (15%) were called active. Inconclusive results (about 27%) are left out. A selection follows. A number with no mark means an inactive call. Calls come from the whole dose curve; as a rule, active = well fitted inhibition curve with a large enough effect; inconclusive = small, poorly fitted or top-dose-only effect; inactive = flat fitted curve, though single readings scatter.

Assay: qHTS for Inhibitors of human tyrosyl-DNA phosphodiesterase 1 (TDP1): qHTS in cells in absence of CPT; note: nearly all actives have a fitted effect of over 55% in size
Conditions: DT40 Tdp1-/- hTDP1 cells, no CPT, ATP luminescence, 48 h; activity change, negative = growth inhibition: at 46.2 µM (top of the series)
Method in brief: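 Stably hTDP1-transfected Tdp1-null chicken DT40 cells were treated with library compounds minus camptothecin and grown for at least 48 hr at 37 °C, after which cellular ATP was quantified by luminescence.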
% is set by controls: 0 for no effect and ±100 for the full control effect; potency is the fitted concentration of half-maximal effect.

SMILES | activity change, negative = growth inhibition [%] | Potency
O=S(=O)(c1ccccc1)c1nc(Cc2ccccc2)oc1N1CCOCC1 | -22.2 | –
CN1CC(O)c2cc(N=NC(N)=O)c(O)cc21 (centres undefined) | -2.16 | –
S=C(Nc1ccc(Br)cc1Cl)N1CCC2(CC1)OCCO2 | -14.2 | –
CC1(c2nnc(-c3ccncc3)o2)CC(c2cccnc2)=NO1 (centres undefined) | -1.46 | –
Cc1nnc(SCC(=O)Nc2ccc(S(=O)(=O)Nc3ccc(Cl)nn3)cc2)s1 | 5.6 | –
CCCc1nc2scc(-c3ccc(C)cc3)c2c(=O)n1N | – | 18.4 µM (active)
O[C@H]1C[C@H](c2ccc(Cl)cc2)N(Cc2cccs2)C[C@@H]1n1cc(C2CC2)nn1 | – | 14.6 µM (active)
COc1ccc(S(=O)(=O)N2CCN(CC(=O)N3CCOCC3)CC2)cc1OC | -8.57 | –
COc1cccc2c(N/N=C/c3ccco3)cc(C)nc12 | 4.74 | –
CN1CCN(Cc2c(C(=O)N3CCc4ccccc4C3)nc3ccc(Cl)cn23)CC1 | 12.3 | –
C/C=C/C1=C(C(=O)O)N2C(=O)[C@@H](NC(=O)[C@H](N)c3ccc(O)cc3)[C@H]2SC1 | -2.02 | –
Cc1cc2c(cc3c(SCc4nc(-c5ccccc5)oc4C)nnc(C)n32)o1 | – | 16.4 µM (active)
COc1cc(C(=O)N2CCN(C)CC2)cc(OC)c1OC | 9.62 | –
CCOc1ccc(NC(=O)C2CCCN(C(=O)Nc3ccccc3)C2)cc1 (centres undefined) | -0.394 | –
CCOC(=O)N1CCN(C(=O)C(=O)Nc2sc3c(c2C#N)CC(C)(C)OC3)CC1 | 16.8 | –
COC(=O)C1CCN(C(=O)NC2CC(=O)N(c3ccc4c(c3)OCCO4)C2)CC1 (centres undefined) | 0.284 | –
CSCCNC(=O)c1ccc2nc(Cc3ccccc3F)oc2c1 | -0.744 | –
COc1ccc2cc(C(=O)O)n(CC(=O)c3ccccc3)c2c1 | 12.2 | –
COc1ccc(CCNC(=O)Cc2ccc(C)cc2)cc1OC | -22 | –
CCNC(=S)N1CCC(c2nc3cc(C)c(C)cc3[nH]2)CC1 | -14.5 | –
O=C(COC(=O)Cn1[nH]c(=O)c2ccccc2c1=O)Nc1ncc(Cl)cc1Cl | -3.18 | –
Cc1cc(C)nc(S/C=C/C(=O)c2ccccc2)n1 | – | 2.59 µM (active)
CCCC(=O)NC(C)C(c1cccs1)N1CCN(c2ccccc2)CC1 (centres undefined) | -22.2 | –
O=C(Nc1ncc2c(n1)-c1ccccc1OC2)c1ccc(Cl)cc1 | -18.8 | –
Cc1cccc(C(=O)NNC(=O)CSc2nnc(C(C)C)n2C)c1 | 0.652 | –
Cc1ccn2c(=O)nc(SCC(=O)NCc3ccc(F)cc3)nc2c1 | -3.12 | –
Cc1ccc(C(=O)NCC(=O)OCc2nnc(-c3ccccc3)o2)cc1 | 10.3 | –

SMILES | activity change, negative = growth inhibition [%] | Potency
Cc1ccc(-c2ccc(C3=CC(=O)CC(C)(C)C3=O)cc2)cc1 | -100 | –
CC(=O)NC(=O)c1ccccc1O | -3.97 | –
COc1c(C=O)c(CCN(C)C(=O)c2ccc(F)cc2)cc2c1OCO2 | -2.12 | –
COc1cc(/C=N/Nc2ccc(C)cc2)cc(Br)c1O | 4.09 | –
C=CCOc1ccccc1/C=N/NC(=O)Cc1ccccc1 | -6.16 | –
CC1CCCN(S(=O)(=O)c2ccc3[nH]c(=O)cc(C(=O)NCCc4ccc(Cl)cc4)c3c2)C1 (centres undefined) | 3.52 | –
CCOC(=O)c1c(NC(=O)c2ccc(S(=O)(=O)N(C)CC3CCCO3)cc2)sc2c1CC(C)(C)NC2(C)C (centres undefined) | -27.4 | –
CCc1nnc(NC(=O)c2cc(S(=O)(=O)N3CCN(CC)CC3)ccc2Cl)s1 | 13.7 | –
Cn1c(SCC(=O)c2ccc(F)cc2)nnc1-c1ccccn1 | – | inactive
C[C@H](CO)N1C[C@H](C)[C@@H](CN(C)S(=O)(=O)c2ccc(F)cc2)OCc2cnnn2CCCC1=O | -20.3 | –
Cc1ccc(C)c(NC2=NCC(=O)N2c2ccc3c(c2)OCCO3)c1 | -0.0277 | –
Cc1ccc2c(c1)N(CC(=O)N1CCOCC1)C(=O)CO2 | 5.74 | –
O=C1c2oc3ccccc3c(=O)c2C(c2cccc(O)c2)N1c1ccccn1 (centres undefined) | – | 20.6 µM (active)
COc1ccc(N2CCN(CCNC(=O)c3nnc(Cc4c(F)cccc4Cl)o3)CC2)cc1 | -19.9 | –
Cc1cc([N+](=O)[O-])ccc1NS(=O)(=O)c1ccccc1 | – | 23.1 µM (active)
CCn1c(CNC(=O)c2cc(OC)c(OC)c(OC)c2)cc2cc(C)ccc21 | – | 13 µM (active)
O=C(Nc1ccc(-c2nc3cc(NC(=O)c4ccccc4Cl)ccc3o2)cc1)c1ccccc1Cl | – | 2.91 µM (active)
CS(=O)(=O)N(C(=O)NC(=O)NC1CCS(=O)(=O)C1)C1CCCCC1 (centres undefined) | -1.68 | –
COC(=O)c1c(-c2cccs2)csc1NC(=O)CSc1ncnc2sc(C)c(C)c12 | – | 20.6 µM (active)
Cc1ccc(C(=O)N/C(=C\c2cn(C)c3ccccc23)C(=O)N2CCN(C)CC2)cc1 | 11.5 | –
COc1ccc(Sc2nc(-c3ccccc3)ncc2OC)cc1 | -5.11 | –
Cc1cc(C)c(C=NNc2nc3c([nH]2)c(=O)n(C)c(=O)n3C)c(C)c1 | 1.78 | –
CCC(CC)c1nnc(NC(=O)C2=COCCO2)s1 | 2.02 | –
O=C(O)CC12CC3CC(C1)CC(n1ncc(NCc4ccc(F)cc4)c(Cl)c1=O)(C3)C2 | 4.29 | –
CCCCn1c(N)c(N(CCOC)C(=O)c2cccc(OCc3ccccc3)c2)c(=O)[nH]c1=O | 1.24 | –
CN(C)c1ccc(/C=C/c2c3ccccc3nc3ccccc23)cc1 | – | 12.6 µM (active)
O=C(Cc1ccccc1)Nc1ccc(NC(=O)c2cccnc2)cc1 | -9.26 | –
